# Several values for one entry are separate records, joined by “and”; a condition that tells them apart may be missing. Equal values may be shown once. Out of some 16,000 compounds screened, about 4,000 (25%) were called active. Another 26% or so got no clear call; they are omitted. Calls come from the whole dose curve; as a rule, active = well fitted curve in the direction sought with a large enough effect; inconclusive = small, poorly fitted or top-dose-only effect, or effect the other way; inactive = no such curve, though single readings can be large or run the other way. The list is a sample of the results.
# Biological target: Cytochrome P450 2C9 (Homo sapiens) (UniProt P11712)
# Test: Cytochrome panel assay with activity outcomes
# Conditions: recombinant CYP, pro-luciferin dealkylation, luminescence, p450-cyp2c9; series mostly up to 57.1 µM
# % is set by controls: 0 for no effect and ±100 for the full control effect.
# Sequence of Cytochrome P450 2C9 (Homo sapiens) (P11712 whole entry, looked up): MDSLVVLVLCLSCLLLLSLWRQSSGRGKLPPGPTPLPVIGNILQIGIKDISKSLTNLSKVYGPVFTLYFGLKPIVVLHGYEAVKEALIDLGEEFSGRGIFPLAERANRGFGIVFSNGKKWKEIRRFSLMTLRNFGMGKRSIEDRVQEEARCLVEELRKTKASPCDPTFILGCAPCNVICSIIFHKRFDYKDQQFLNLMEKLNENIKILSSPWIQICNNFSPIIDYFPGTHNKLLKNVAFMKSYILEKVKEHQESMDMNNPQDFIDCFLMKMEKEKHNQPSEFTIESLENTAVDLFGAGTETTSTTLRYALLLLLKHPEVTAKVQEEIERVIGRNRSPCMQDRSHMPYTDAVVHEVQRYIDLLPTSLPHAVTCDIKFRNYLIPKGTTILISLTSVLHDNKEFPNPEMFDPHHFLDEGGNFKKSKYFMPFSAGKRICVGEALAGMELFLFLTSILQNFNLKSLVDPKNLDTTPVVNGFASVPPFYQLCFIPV
SMILES,"activity, negative = inhibition",AC50
CN1[C@@H](C[C@@H](O)c2ccccc2)CCC[C@@H]1C[C@H](O)c1ccccc1,-7.42% [at 25.6 µM] (inactive),
CC(C)(C)NC[C@H](O)c1cc(Cl)c(N)c(Cl)c1,21% [at 25.6 µM] (inactive),
CCNC(=O)O/N=C(\C)c1sc(-c2ccccc2)nc1C,,8.91 µM (active)
O=C(O)CP(=O)(O)c1ccc(Cl)cc1,inactive,
c1cc(CN2CCCC3(CCNCC3)C2)ccn1,inactive,
C[C@@]12CC[C@H]3[C@@H](CCC4=CC(=O)CC[C@]43C)[C@H]1CC[C@H]2C(=O)CO,-24.9% [at 25.6 µM] (inactive),
C[C@H](Br)CN(C[C@H](C)Br)c1ccc2c(c1)Cc1ccccc1-2,,3.16 µM (active)
CP(=O)(O)C1=CCNCC1,inactive,
C/C(=N\OC(=O)NC(C)C)c1sc(-c2ccc(Cl)cc2)nc1C,,7.08 µM (active)
NC(N)=NC(=O)c1nc(Cl)c(N)nc1N,inactive,
O=C(Oc1ccc(S(=O)(=O)F)cc1F)c1ccccc1Cl,-12.2% [at 11.4 µM] (inactive),
CC(C)[C@]1(O)[C@@H](OC(=O)c2ccc[nH]2)[C@]2(O)[C@@]3(C)C[C@@]4(O)O[C@@]5([C@H](O)[C@@H](C)CC[C@]35O)[C@]2(O)[C@]41C,13.6% [at 11.4 µM] (inactive),
Ic1ccccc1CN[C@@H]1C2CCN(CC2)[C@H]1C(c1ccccc1)c1ccccc1,inactive,
COc1ccc2c(c1OC)CN1CCc3cc4c(cc3[C@H]1C2)OCO4,inactive,
C=CCn1c(O)c(C(CC)=NC2CC2)c(=O)[nH]c1=O,inactive,
NC[C@@H](CC(=O)O)c1ccc(Cl)cc1,inactive,
C[C@H](CCC(=O)O)[C@H]1CC[C@]2(C)[C@@H]3C(=O)C[C@H]4C(C)(C)[C@@H](O)CC[C@]4(C)[C@H]3C(=O)C[C@@]12C,-0.996% [at 11.4 µM] (inactive),
CCOC(=O)c1[nH]c(C)c(C(=O)N2CCC3(CC2)OCCO3)c1C,,20 µM (active)
COc1cc(CCN)c(OC)c(OC)c1,-1.31% [at 11.4 µM] (inactive),
C[C@@]12C(=O)OC(=O)[C@]1(C)[C@H]1CC[C@@H]2O1,inactive,
O=C(CN1CCCCC1)Nc1ccc(Br)cc1C(=O)c1ccccc1Cl,,8.91 µM (active)
NC1=Nc2ccccc2Oc2ccccc21,inactive,
CC(C)C(=O)N1C2CCC1CC(O)(c1ccc(F)cc1)C2 (configuration not stated),inactive,
CS(=N)(=O)CC[C@@H](N)C(=O)O (some centres not stated),inactive,
CC(C)CC(=O)C[C@H](O)C(Cl)(Cl)Cl,-21.3% [at 11.4 µM] (inactive),

SMILES,"activity, negative = inhibition",AC50
CC[C@H]1CN2CC[C@@H]1C[C@H]2[C@@H](O)c1ccnc2ccc(OC)cc12,inactive,
C=CCN1CCC2(C)c3cc(O)ccc3C[C@H]1[C@H]2C,inactive,
CNCCc1c[nH]c2ccc(O)cc12,inactive,
O=C1CS[C@@H](c2ccccc2Cl)c2cc(Cl)ccc2N1,,15.8 µM (active)
C=C[C@]12CN(C)[C@H]3C1[C@@]1(C(=O)Nc4ccccc41)[C@H]1C[C@H]2[C@H]3CO1,-13.2% [at 25.6 µM] (inactive),
C[C@@H]1O[C@H](O[C@@H]2CC[C@@]3(C=O)[C@H]4CC[C@@]5(C)[C@@H](C6=CC(=O)OC6)CC[C@@]5(O)[C@@H]4CC[C@]3(O)C2)C[C@H](O)[C@@H]1O,inactive,
CCCCn1c(O)c(C=NCCN2CCCCC2)c(=O)[nH]c1=O,inactive,
CCOc1ccc2c(c1)C(C)=CC(C)(C)N2,,2 µM (active)
O=c1oc(Cl)c(Cl)c2ccccc12,,15.8 µM (active)
COc1cc2c(cc1OC)[C@@]13CCN4CC5=CCO[C@H](CC(=O)O)[C@@H]([C@H]1N2)[C@H]5C[C@H]43,-2.18% [at 11.4 µM] (inactive),
O=C(c1ccccc1F)c1cn(CC(=O)N2CCOCC2)c2ccccc12,,11.2 µM (active)
O=C(Oc1ccccc1)N1CCC[C@@]2(CCN(C(c3ccccc3)c3ccccc3)C2)C1,inactive,
CN(CCc1ccc(Cl)c(Cl)c1)[C@H]1CCCC[C@H]1N1CCCC1,inactive,
c1ccc2c([C@@H]3CCN(CCN4CCOCC4)C3)c[nH]c2c1,-7.99% [at 11.4 µM] (inactive),
Cc1c(OCC(F)(F)F)ccnc1CS(=O)c1nc2ccccc2[nH]1 (configuration not stated),-13.7% [at 25.6 µM] (inactive),
COc1ccc2[nH]c3c(c2c1)CCNC3,inactive,
O=C(O)[C@@H](O)[C@@H](O)[C@@H]1[O][Sb][O][C@@H]1CO,5.16% [at 11.4 µM] (inactive),
C[C@@]12CC[C@H]3[C@@H](CCC4=C(O)C(=O)CC[C@]43C)[C@H]1CCC2=O,inactive,
COc1ccc2c(c1)[C@]13CCCC[C@@H]1[C@H](C2)N(C)CC3,inactive,
COC(=O)NC/C=C\c1nc(CC/C=C\C(=O)O[C@H]2C[C@H]3CC(=O)O[C@@H](/C=C\CC(C)C)C[C@@H]4CC[C@H](C)[C@H](C[C@@H](OC)C[C@H](C2)O3)O4)co1,-4% [at 11.4 µM] (inactive),
CN1Cc2c(ccc3c2OCO3)[C@@H]2[C@@H](O)Cc3cc4c(cc3[C@@H]21)OCO4,inactive,
Oc1ccc2c3c1O[C@H]1c4[nH]c5ccccc5c4C[C@]4(O)[C@H](C2)N(CC2CC2)CC[C@@]314,,25.1 µM (active)
O=C(CCCN1CCC2(CC1)C(=O)N(Cc1cccc(F)c1)CN2c1ccccc1)c1ccc(F)cc1,inactive,
CCCCCCCCC(=O)NCc1ccc(O)c(OC)c1,,3.16 µM (active)
COc1ccc(C[C@@H]2NC[C@H](O)[C@@H]2OC(C)=O)cc1,inactive,

SMILES,"activity, negative = inhibition",AC50
Cn1c(O)c(C(c2ccccn2)c2c(O)n(C)c(=S)[nH]c2=O)c(=O)[nH]c1=S,inactive,
c1ccc2nc(N3CCNCC3)ccc2c1,inactive,
C=C(C)[C@H]1CN[C@H](C(=O)O)[C@@H]1CC(=O)O,inactive,
CC[C@]1(C2=NCCN2)Cc2ccccc2O1,inactive,
CCCN[C@@H]1CCc2c(OC)cccc2[C@@H]1C,inactive,
COC1=C(C)C(=O)c2c(c(COC(N)=O)c3n2C[C@@H]2[C@@H]3N2C)C1=O (some centres not stated),-23.6% [at 11.4 µM] (inactive),
CCCC[N+]1(C)[C@@H]2CC(OC(=O)[C@@H](CO)c3ccccc3)C[C@H]1[C@H]1O[C@H]12 (some centres not stated),inactive,
O=[N+]([O-])c1ccc2nc(N3CCNCC3)ccc2c1,inactive,
C=CCN1CC[C@@]23c4c5ccc(O)c4O[C@H]2/C(=N\N=C2/CC[C@@]4(O)[C@H]6Cc7ccc(O)c8c7[C@@]4(CCN6CC=C)[C@@H]2O8)CC[C@]3(O)[C@@H]1C5,inactive,
C[C@@]12CC[C@H](O)C[C@@H]1CC[C@H]1[C@H]2CC[C@@]2(C)[C@@H](C3=CC(=O)OC3)CC[C@]12O,inactive,
c1ccc(CN2CCN(Cc3ccc4c(c3)OCCO4)CC2)cc1,inactive,
Oc1ccc2c3c1O[C@@H]1c4[nH]c5c(c4C[C@@]4(O)[C@@H](C2)N(CC2CC2)CC[C@]314)C[C@]1(O)[C@@H]2Cc3ccc(O)c4c3[C@@]1(CCN2CC1CC1)[C@H]5O4,inactive,
O=c1cc(-c2ccc(O)c(O)c2)oc2cc(O)cc(O)c12,inactive,
C[N+]1(C)[C@@H]2CC[C@H]1CC(OC(=O)[C@@H](CO)c1ccccc1)C2 (some centres not stated),inactive,
Cc1cccc([C@H](C)c2cnc[nH]2)c1C,,0.2 µM (active)
O=c1c(O)c(-c2cc(O)c(O)c(O)c2)oc2cc(O)cc(O)c12,,12.6 µM (active) and 10 µM (active)
C[N+](C)(C)CCCCCC[N+](C)(C)C,21.2% [at 25.6 µM] (inactive),
O=C(O)Cc1cccnc1C(=O)O,inactive,
CC1=C(O)C(=O)[C@H]2O[C@@H]2C1=O,inactive,
CCCCN1C(=O)/C(=C\c2ccco2)C(=O)N(CCc2ccccc2)C1=O,,7.94 µM (active)
COc1ccccc1CN1CCCC2(CCN(C(=O)Oc3ccccc3)CC2)C1,inactive,
CC(C)CNC(=S)NC1CC2CCCC(C1)N2Cc1ccco1 (configuration not stated),,2.82 µM (active)
CCCN(CCC)[C@@H]1CCc2ccc(O)cc2C1,inactive,
O=C(NC1CCCCC1)NC1CC2CCC(C1)N2Cc1nnnn1Cc1ccc2c(c1)OCO2 (configuration not stated),,14.1 µM (active)
C[C@H](N[C@@H](C)CCc1ccccc1)[C@H](O)c1ccc(O)cc1,inactive,

SMILES,"activity, negative = inhibition",AC50
O=C(O)[C@H]1[O][Sb][O][C@@H](C(=O)O)C1O (some centres not stated),14.9% [at 11.4 µM] (inactive),
O=C(c1cc2cc3ccc(Cl)cc3nc2o1)N1CCC2(CC1)OCCO2,inactive,
NP(N)(=O)NC(=O)c1ccc(F)cc1,inactive,
COc1ccccc1CC1C(=O)C2CCN1CC2 (configuration not stated),inactive,
OCc1cnc[nH]1,inactive,
CN1CC[C@@]23c4ccccc4N[C@H]1[C@]21CCN(C)[C@@H]3Nc2ccccc21,inactive,
CC1=C2C(=O)[C@@H]3[C@@H](CC=C4C[C@@H](O)CC[C@@]43C)[C@H]2CC[C@@]12O[C@H]1C[C@H](C)CN[C@H]1[C@@H]2C,-3.17% [at 11.4 µM] (inactive),
c1cc(CCN2CCCCC2)ccn1,3.53% [at 11.4 µM] (inactive),
CC[C@@H]1CN2CCc3cc(OC)c(OC)cc3[C@H]2C[C@@H]1C[C@@H]1NCCc2cc(O)c(OC)cc21,inactive,
CC(C)CN1CCC2(CC1)CCN(C(=O)Oc1ccccc1)CC2,inactive,
COc1ccc(C(=O)OC2C[C@H]3CC[C@@H](C2)N3C)cc1OC (some centres not stated),inactive,
NC(=NCc1ccc(Cl)cc1)SCCCc1cnc[nH]1,,12.6 µM (active)
O=C(CNS(=O)(=O)c1ccc(Br)s1)N1CCC2(CC1)OCCO2,,11.2 µM (active)
C[N+]1(C)CCO[C@@](O)(c2ccc(-c3ccc([C@]4(O)C[N+](C)(C)CCO4)cc3)cc2)C1,inactive,
C[N+]1([O-])[C@@H]2CC[C@H]1CC(OC(=O)[C@@H](CO)c1ccccc1)C2 (some centres not stated),inactive,
CCC(=Nc1cc(OC)ccc1OC)c1c(O)[nH]c(=O)[nH]c1=O,inactive,
CC(C)(C)C(=O)CP(=O)(O)O,9.42% [at 11.4 µM] (inactive),
c1cncc([C@@H]2CCCCN2)c1,inactive,
C=CCn1c(O)c(C(C)=NCCCN2CCOCC2)c(=O)[nH]c1=O,inactive,
O=C(O)/C=C\c1ccc[c]([Sb](=[O])([OH])[OH])c1,12.8% [at 11.4 µM] (inactive),
O=c1[nH]c2ccccc2n1C1CCN(CCCC(c2ccc(F)cc2)c2ccc(F)cc2)CC1,inactive,
S=C(S)N1CCCC1,,20 µM (active)
